Results: the supplement of paper PMC9135407
“And” between values parts separate entries of the source, which are not always exact repeats. Equal values may be shown once. Where a name gives a salt, the structure may show the parent alone. In all, about 5,800 compounds went through this assay and about 620 (11%) showed activity. The sample holds actives, similar compounds and a random draw of the others, so the mix is not that of the screen. Unmarked numbers belong to inactive results.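 How the source made its calls: active = score above a cut-off or among the top three wells of a plate; in these data no inactive exceeds 0.85.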

Tested on: primary human hepatic stellate cells (donor 1)
Test: scaled lipid accumulation score (0 = DMSO-like, 1 = nortriptyline-like); higher = stronger HSC inactivation (lipid re-accumulation), active = hit call of the paper
Details: 48 h
[1] = library stock concentration: 10 mM
[2] = library stock concentration: 1 mM
[3] = library stock concentration: 3.33 mM
[4] = library stock concentration: 80 uM
[5] = library stock concentration: 400 uM
[6] = library stock concentration: 2 mM

## Cc1cc(/C(=C/Nc2ccc(Cl)cc2)C(=O)Nc2ccc(Cl)cc2)on1
[1]
  scaled lipid accumulation score: 0.332

## CCCCCC#CCC#CCCCCCCCC(=O)O [9,12-Octadecadiynoic Acid]
[2]
  scaled lipid accumulation score: 0.001

## Cc1c(C)c2c(c(C)c1O)CCC(C)(CCCC(C)CCCC(C)CCCC(C)C)O2 (stereo not drawn) [Alpha-tochopherol]
[1]
  scaled lipid accumulation score: ≤ 0

## COc1cc(C[C@H]2C(=O)OC[C@@H]2Cc2ccc(OC)c(OC)c2)ccc1O [Arctigenin]
[1]
  scaled lipid accumulation score: ≤ -0.006

## C/C(=N\NC(=O)C1C(=O)NCC1c1ccccc1)c1cccc(Br)c1 (stereo not drawn)
[1]
  scaled lipid accumulation score: ≤ -0.001

## CCOC(=O)C1=C(N)Oc2ccc(Br)cc2[C@H]1[C@H](C#N)C(=O)OCC
[1]
  scaled lipid accumulation score: 1.15 (active)

## CCOC(=O)C1=C(N)Oc2ccc(Br)cc2C1C(C#N)C(=O)OCC (stereo not drawn)
[3]
  scaled lipid accumulation score: 0.391
[1]
  scaled lipid accumulation score: 0.006

## CCCCCCCCCCCCCCCC(=O)OCC(O)C1OC(=O)C(O)=C1O [L-Ascorbyl 6-palmitate]
[3]
  scaled lipid accumulation score: 0.009
[1]
  scaled lipid accumulation score: ≤ 0

## CC1(CN2CCC(n3c(=O)[nH]c4ccccc43)CC2)OCc2ccccc2-n2cccc21 (stereo not drawn)
[1]
  scaled lipid accumulation score: 0.057

## O=C(Nc1cc(Cl)cc2c1[nH]c1cnccc12)c1cccnc1 [IKK Inhibitor X]
[3]
  scaled lipid accumulation score: ≤ 0

## C#Cc1cccc(Nc2ncnc3cc(OC)c(OCCCCCCC(=O)NO)cc23)c1
[3]
  scaled lipid accumulation score: 0.652
[1]
  scaled lipid accumulation score: 0.306

## C#Cc1cccc(Nc2ncnc3cc(OCCOC)c(OCCOC)cc23)c1 [Erlotinib]
Library stock concentration: 5.1 mM
  scaled lipid accumulation score: ≤ -0.006

## COc1cc2c(Nc3ccc(NC(=O)c4ccccc4)cc3)ncnc2cc1OCCCN1CCOCC1 [listing 1 of 4 here]
[3]
  scaled lipid accumulation score: 1.06 (active)
[1]
  scaled lipid accumulation score: 1.11 (active)

## COc1cc2ncnc(N3CCN(C(=O)Nc4ccc(Oc5ccccc5)cc4)CC3)c2cc1OC
[4]
  scaled lipid accumulation score: ≤ -0.001
[5]
  scaled lipid accumulation score: ≤ -0.001
[6]
  scaled lipid accumulation score: ≤ -0.001
[1]
  scaled lipid accumulation score: ≤ -0.001

## COc1cc2c(N3CCN(C(=O)Nc4ccc(OC(C)C)cc4)CC3)ncnc2cc1OCCCN1CCCCC1 [listing 1 of 2 here]
[1]
  scaled lipid accumulation score: 1.24 (active)

## COc1cc2c(Nc3ccc(NC(=O)c4ccccc4)cc3)ncnc2cc1OCCCN1CCOCC1 [listing 2 of 4 here]
[1]
  scaled lipid accumulation score: 1.14 (active)

## COc1cc2ncnc(N3CCN(C(=O)Nc4ccc(Oc5ccccc5)cc4)CC3)c2cc1OC [PDGF Receptor Tyrosine Kinase Inhibitor III]
[3]
  scaled lipid accumulation score: ≤ 0

## COc1cc2ncnc(Nc3ccc(NC(=O)c4ccccc4)cc3)c2cc1OC [Aurora Kinase Inhibitor II]
[3]
  scaled lipid accumulation score: ≤ 0

## COc1cc2c(N3CCN(C(=O)Nc4ccc(OC(C)C)cc4)CC3)ncnc2cc1OCCCN1CCCCC1 [Tandutinib (MLN518)]
[3]
  scaled lipid accumulation score: 0.295
[1]
  scaled lipid accumulation score: 0.406

## COc1cc2c(Nc3ccc(NC(=O)c4ccccc4)cc3)ncnc2cc1OCCCN1CCOCC1 [listing 3 of 4 here]
[1]
  scaled lipid accumulation score: 1.03 (active)

## C#Cc1cccc(Nc2ncnc3cc(OCCOC)c(OCCOC)cc23)c1
[4]
  scaled lipid accumulation score: ≤ -0.009
[5]
  scaled lipid accumulation score: ≤ -0.009 and ≤ -0.005
[6]
  scaled lipid accumulation score: ≤ -0.009 and ≤ -0.005
[1]
  scaled lipid accumulation score: 0.052 and 0.04

## COc1cc2c(N3CCN(C(=O)Nc4ccc(OC(C)C)cc4)CC3)ncnc2cc1OCCCN1CCCCC1 [listing 2 of 2 here]
[5]
  scaled lipid accumulation score: 0.045
[6]
  scaled lipid accumulation score: 0.538
[1]
  scaled lipid accumulation score: 0.65

## COc1cc2c(Nc3ccc(NC(=O)c4ccccc4)cc3)ncnc2cc1OCCCN1CCOCC1 [listing 4 of 4 here]
[4]
  scaled lipid accumulation score: ≤ -0.001
[5]
  scaled lipid accumulation score: ≤ -0.009
[6]
  scaled lipid accumulation score: 0.256

## C#Cc1cccc(Nc2ncnc3cc(OCCOC)c(OCCOC)cc23)c1 [Erlotinib HCl (OSI-744)]
[3]
  scaled lipid accumulation score: ≤ 0
[1]
  scaled lipid accumulation score: ≤ 0

## C[C@]12C=CC(=O)N[C@@H]1CC[C@@H]1[C@@H]2CC[C@]2(C)[C@@H](C(=O)Nc3cc(C(F)(F)F)ccc3C(F)(F)F)CC[C@@H]12 [Dutasteride]
[3]
  scaled lipid accumulation score: ≤ 0
[1]
  scaled lipid accumulation score: 0.409

## Cc1cc(Nc2nc(-c3ccccc3)nc3ccccc23)n[nH]1 [GSK-3 Inhibitor XIII]
[3]
  scaled lipid accumulation score: ≤ 0

## CCCCCC=CCC=CCCCCCCCC(=O)OC(COC(=O)CCCCCCCCCCCCCCC)COP(=O)(O)OCCN (stereo not drawn) [1-Palmitoyl-2-linoleoyl PE]
[2]
  scaled lipid accumulation score: 0.006

## CCCCC/C=C\C/C=C\C/C=C\CCCCCCC(=O)OCC [Dihomo-.gamma.-Linolenic Acid ethyl ester]
[2]
  scaled lipid accumulation score: 0.019

## COc1ccc2cc(CC(=O)O)ccc2c1 [6-methoxy Naphthalene Acetic Acid]
[2]
  scaled lipid accumulation score: 0.002

## CC#CCC(C)[C@@H](O)/C=C/[C@@H]1[C@H]2C/C(=C/CCCC(=O)O)C[C@H]2C[C@H]1O (stereo partly drawn) [15(R)-Iloprost]
[2]
  scaled lipid accumulation score: ≤ 0

## CC(C)(C(=O)NCC(F)(F)C(F)(F)F)C(=O)N[C@@H]1C(=O)Nc2ccccc2-c2ccccc21
[3]
  scaled lipid accumulation score: ≤ 0
[1]
  scaled lipid accumulation score: ≤ 0

## CC(=O)Nc1c(I)cc(I)c(C(=O)O)c1I [Acetriazoic acid]
Library stock concentration: 3.6 mM
  scaled lipid accumulation score: 0.001
[1]
  scaled lipid accumulation score: ≤ -0.027

## CSc1nc(-c2ccnc(NC(C)c3ccccc3)c2)c(-c2ccc(F)cc2)[nH]1 (stereo not drawn) [p38 MAP Kinase Inhibitor III]
[3]
  scaled lipid accumulation score: ≤ 0

## CCCCCCCCCCCCCCCC(=O)OC(CC(=O)O)C[N+](C)(C)C (racemic) [Palmitoyl-DL-Carnitine chloride]
[1]
  scaled lipid accumulation score: 0.446

## [O-]/[N+](=N\O[C@@H]1O[C@H](CO)[C@H](O)[C@H](O)[C@H]1O)N1CCCC1 [.beta.-Gal-NONOate]
[2]
  scaled lipid accumulation score: ≤ 0

## CCCCC/C=C\C/C=C\CCCCCCCC(=O)O [Linoleic Acid (peroxide free)]
[2]
  scaled lipid accumulation score: 0.024

## CCCCC/C=C\C/C=C\CCCCCCCC(=O)O [Linoleic acid]
[2]
  scaled lipid accumulation score: ≤ -0.021

## CCCCC[C@H](O)/C=C/[C@H]1C(=O)C[C@H](O)[C@@H]1C/C=C\CCCC(=O)O [Prostaglandin D2]
[2]
  scaled lipid accumulation score: ≤ 0

## CCCCC[C@H](O)/C=C/[C@H]1C(=O)C[C@H](O)[C@@H]1C/C=C\CCCC(=O)O [Prostaglandin  D2]
[2]
  scaled lipid accumulation score: ≤ -0.021

## COc1cc2c(Oc3ccc(NC(=O)C4(C(=O)Nc5ccc(F)cc5)CC4)cc3F)ccnc2cc1OCCCN1CCOCC1 [listing 1 of 2 here]
[3]
  scaled lipid accumulation score: 1.09 (active)

## COc1cc2nccc(Oc3ccc(NC(=O)C4(C(=O)Nc5ccc(F)cc5)CC4)cc3)c2cc1OC [Cabozantinib malate (XL184)]
[3]
  scaled lipid accumulation score: 0.354
[1]
  scaled lipid accumulation score: 0.677

## COc1cc2nccc(Oc3ccc(NC(=O)C4(C(=O)Nc5ccc(F)cc5)CC4)cc3)c2cc1OC
[4]
  scaled lipid accumulation score: 0.011
[5]
  scaled lipid accumulation score: ≤ -0.016
[6]
  scaled lipid accumulation score: 0.189
[3]
  scaled lipid accumulation score: 0.757
[1]
  scaled lipid accumulation score: 0.459 and 0.491

## COc1cc2c(Oc3ccc(NC(=O)C4(C(=O)Nc5ccc(F)cc5)CC4)cc3F)ccnc2cc1OCCCN1CCOCC1 [listing 2 of 2 here]
[4]
  scaled lipid accumulation score: 0.524
[5]
  scaled lipid accumulation score: 0.545
[6]
  scaled lipid accumulation score: 0.834
[1]
  scaled lipid accumulation score: 0.842 and 0.706

## NCCC(=O)NCCc1c[nH]cn1 [Carcinine]
  scaled lipid accumulation score: 0.074

## O=C(NCCCNc1nc(Nc2cccc(NC(=O)N3CCCC3)c2)ncc1I)c1cccs1 [listing 1 of 4 here]
[1]
  scaled lipid accumulation score: 1.2 (active)

## O=C(NCCCNc1nc(Nc2cccc(NC(=O)N3CCCC3)c2)ncc1I)c1cccs1 [listing 2 of 4 here]
[1]
  scaled lipid accumulation score: 0.937 (active)

## O=C(NCCCNc1nc(Nc2cccc(NC(=O)N3CCCC3)c2)ncc1I)c1cccs1 [listing 3 of 4 here]
[1]
  scaled lipid accumulation score: 1.07 (active)

## O=C(Nc1cccc(Nc2ncc(Br)c(NCCc3cnc[nH]3)n2)c1)N1CCCC1
[4]
  scaled lipid accumulation score: ≤ 0
[5]
  scaled lipid accumulation score: ≤ 0 and ≤ -0.005
[6]
  scaled lipid accumulation score: ≤ 0 and ≤ -0.005
[3]
  scaled lipid accumulation score: ≤ 0
[1]
  scaled lipid accumulation score: 0.029 and 0.7

## O=C(NCCCNc1nc(Nc2cccc(NC(=O)N3CCCC3)c2)ncc1I)c1cccs1 [listing 4 of 4 here]
[4]
  scaled lipid accumulation score: ≤ -0.016
[5]
  scaled lipid accumulation score: ≤ -0.016 and ≤ -0.005
[6]
  scaled lipid accumulation score: ≤ -0.016 and 0.235
[3]
  scaled lipid accumulation score: 0.048

## O=C(Nc1cccc(Nc2ncc(Br)c(NCCc3c[nH]cn3)n2)c1)N1CCCC1
[1]
  scaled lipid accumulation score: 0.978 (active)

## CC(=O)Oc1ccc2c(c1)CCC1C2CC[C@]2(C)C(=O)CCC12 (stereo partly drawn) [Estrone acetate]
[1]
  scaled lipid accumulation score: ≤ 0

## CCCCn1c(=O)c2c(ncn2CC(C)=O)n(CCCC)c1=O [Denbufylline]
Library stock concentration: 6.2 mM
  scaled lipid accumulation score: ≤ -0.006

## CCCCc1nc2ccn(Cc3cccs3)c(=O)c2n1Cc1ccc(-c2ccccc2-c2nn[nH]n2)cc1
[1]
  scaled lipid accumulation score: ≤ -0.006

## Cc1cc(C(=O)O)sc1C(N)C(=O)O (stereo not drawn)
[1]
  scaled lipid accumulation score: 0.007

## CCCn1c(=O)[nH]c(=O)c2[nH]cnc21 [3-n-Propylxanthine]
[1]
  scaled lipid accumulation score: ≤ 0

## CCOC(=O)c1[nH]c2cc(Cl)ccc2c1C(C(=O)NC(C)(C)C)N(C=O)Cc1ccc(Cl)cc1 (stereo not drawn)
[3]
  scaled lipid accumulation score: ≤ -0.009
[1]
  scaled lipid accumulation score: 0.547

## Nc1nc(SCc2ccc([N+](=O)[O-])cc2)c2ncn([C@@H]3O[C@H](CO)[C@H](O)C3O)c2n1 (stereo partly drawn) [S-(4-Nitrobenzyl)-6-thioguanosine]
[1]
  scaled lipid accumulation score: 0.41

## O=C(O)CCC/C=C\C[C@H]1[C@@H](O)CC(=O)[C@@H]1/C=C/[C@@H](O)CCc1ccccc1 [17-phenyl trinor Prostaglandin D2]
[2]
  scaled lipid accumulation score: ≤ 0
